Inconclusive results are not listed. Calls of active or inactive are those of the source. Calls come from the whole dose curve; as a rule, active = well fitted activation curve with a large enough effect; inconclusive = small, poorly fitted or top-dose-only effect; inactive = flat fitted curve, though single readings scatter.
molecular target: Luciferin 4-monooxygenase (Photinus pyralis) (UniProt P08659); experiment: FLuc inhibitory activity for the follow-up compounds in a cell-based translational read-through assay (72 hour incubation); details: GripTite 293 FLucUGA read-through, luminescence; series mostly up to 38.3 µM
Text: NCGC Assay Overview: Firefly (Photinus pyralis) luciferase is one of the most commonly used transcriptional reporters. It is considered one of the more dynamically responsive reporters - that is, responsive to changes in reporter transcription - as it requires no post-translational modifications and is enzymatically active directly after protein synthesis (Wood, 1998). With no endogenous expression in mammalian cells and without the requirement of external excitation, it offers very little background signal, thus generally providing excellent signal to background for most assays. Previous profiling work to determine the prevalence of compounds that affect FLuc enzymatic activity (PubChem AID 411) identified that ~3% of the MLSMR library (then at ~72K) inhibited FLuc (Auld et al., 2008). […] Of the compounds identified in this profile that inhibited FLuc, 151 compounds were selected for further analysis, in an effort to better understand their mode of inhibiting FLuc. The assay described here was to determine the activity of the compounds in a cell-based firefly luciferase reporter gene assay originally designed to identify compounds that enchanced translational read-through of a FLuc cDNA that contained a premature stop codon (Auld et al., 2009; Auld et al., 2010). Compounds that enhance translational read-through or compounds that stabilize FLuc intracellularly are identified as active compounds in the assay.
NCGC Assay Protocol Summary: Reagents: Transient transfection of FlucUGA construct: TransFast Transfection Reagent (Promega #E2431); FLucUGA construct (refer to Auld et al., 2009) #GripTite 293 MSR Cell Line (Invitrogen #R795-07) #Complete growth media: DMEM (Invitrogen #11965), 10% HIFBS, 0.1mM MEM NEAA, 5mL/L pen-strep (of 5000U/mL stock), 600ug/mL Geneticin #Assay media: DMEM without phenol red (Invitrogen #21063), 5% charcoal-stripped HIFBS (Hyclone #SH30071.03), 0.1mM MEM NEAA In-house detection reagent: 300mM Tris-HCl, 300mM Trizma base, 300mM MgCl, 1% Triton-X100, 5mM DTT, 500uM Coenzyme A trilithium salt (Sigma #C3019),450uM ATP (Sigma #A7699), 1mM D-luciferin sodium salt monohydrate (Biosynth #L8240) Control compounds used were two known firefly luciferase inhibitors (3-(5-(3-chlorophenyl)-1,2,4-oxadiazol-3-yl)benzoic acid and 5-(2-fluorophenyl)-3-phenyl-1,2,4-oxadiazole), and DMSO. Assay Summary: Transient transfection of FlucUGA construct: Day 1: GripTite cells were plated in T175 flasks at a density of 1.75 x 10^7 cells/T175 flask in complete growth media without Geneticin and allowed to grow ON in a 37 degrees Celsius incubator. Day 2: Cells in T175 flask were transfected - with 10ug of DNA and 30uL Transfast in 12mL complete growth media without serum and without Geneticin for 4 hours at 37 degrees Celsius. After incubation, cells were trypsinized, spun down, and resuspended to a concentration of 3.3 x 10^5 cells/mL in assay media. 6uL of cells in assay buffer were dispensed at 2000cells/well (3.3 x 10^5 cells/mL) into Greiner solid-white TC-treated 1536-well plates using a Multidrop Combi (Thermo Fisher Scientific). Plates were incubated for one hour at 37 degree Celsius, 95% humidity, 5% CO2. These assay plates were then treated with 23nL of compound or DMSO using a Kalypsys pin tool, which allows for delivery of a 12-point titration of each compound to the assay plate, with a final compound concentration ranging from approximately ~38uM to 0.2nM. Assay plates were then incubated for 72 hours. After incubation, plates were washed three times with DPBS (7uL/well). After the third wash, 6uL of DPBS was added to each well. 3uL of 3X luciferase detection reagent was then added to each well using a flying reagent dispenser (FRD). After a 15 minute incubation to allow for cell lysis, luciferase activity was measured using a ViewLux CCD imager (PerkinElmer), with an average exposure time of 2-12 seconds.

Sequence of Luciferin 4-monooxygenase (Photinus pyralis) (P08659 whole entry, looked up): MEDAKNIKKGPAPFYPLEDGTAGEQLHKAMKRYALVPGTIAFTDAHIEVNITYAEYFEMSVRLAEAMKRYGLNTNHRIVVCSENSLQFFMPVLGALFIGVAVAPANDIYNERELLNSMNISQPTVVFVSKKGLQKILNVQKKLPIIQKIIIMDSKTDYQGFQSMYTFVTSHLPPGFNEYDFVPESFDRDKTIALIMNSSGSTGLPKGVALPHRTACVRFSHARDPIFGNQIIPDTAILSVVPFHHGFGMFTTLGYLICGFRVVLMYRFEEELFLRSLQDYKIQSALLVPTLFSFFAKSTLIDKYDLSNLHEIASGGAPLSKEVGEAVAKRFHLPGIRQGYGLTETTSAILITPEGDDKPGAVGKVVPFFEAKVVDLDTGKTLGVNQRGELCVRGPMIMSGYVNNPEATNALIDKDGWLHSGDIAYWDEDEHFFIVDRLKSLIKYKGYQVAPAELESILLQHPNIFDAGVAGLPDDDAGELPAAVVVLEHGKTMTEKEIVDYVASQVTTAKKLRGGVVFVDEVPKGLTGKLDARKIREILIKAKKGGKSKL

Potency, active:
O=C(Nc1ccc(-c2nc3ccccc3s2)cc1)C1=COCCO1 318 nM
COc1cccc(-c2nc3ccccc3s2)c1 3560 nM
CN(C)c1cccc(C(=O)Nc2ccc(-c3nc4ccccc4s3)cc2)c1 1790 nM
c1ccc2sc(-c3ccc4c(c3)OCO4)nc2c1 1790 nM
Cc1ccc2sc(-c3ccc(N)cc3)nc2c1 356 nM
CCn1c(C)nc2cc(-c3nc4n(n3)Cc3ccccc3-4)ccc21 79.8 nM
CCOc1ccc(C(=O)Nc2ccccc2C(=O)O)cc1 14200 nM
Cc1ccc2nc(-c3ccc(N)cc3)sc2c1 1420 nM
CCOc1ccc2nc(NC(=O)c3cccnc3)sc2c1 3560 nM
COc1ccc2nc(NC(=O)c3ccc([N+](=O)[O-])o3)sc2c1 20000 nM
CCOc1ccc2nc(NC(=O)c3ccccc3)sc2c1 1790 nM
Cc1ccc(C(=O)O/N=C(\N)c2ccccn2)c(Cl)c1 1260 nM
COc1ccc(-c2nc3ccccc3s2)cc1O 14200 nM
Oc1ccc(-c2nc3ccccc3s2)c(O)c1 12600 nM

Potency, inactive:
COc1cc(C(=O)Nc2cc(C)c(O)c(-c3nc4ccccc4s3)c2)cc(OC)c1OC
O=C(Nc1ccccc1C(=O)O)c1cc(S(=O)(=O)Nc2cccc(F)c2)ccc1Cl
COc1ccc2nc(NC(=O)CCc3ccc(OC)c(OC)c3)sc2c1
O=C(Cc1ccccc1)Nc1ccccc1C(=O)Nc1ccc(C(=O)O)cc1
O=C(Nc1ccccc1C(=O)O)c1ccc(NC(=O)C2CCCO2)cc1 (stereo not given)
O=C(Nc1cccc(-c2nc3ccccc3s2)c1)C1=COCCO1
CC(C)Oc1ccc(C(=O)Nc2ccc(-c3nc4ccccc4s3)cc2)cc1
COc1ccc(CC(=O)Nc2cccc(C(=O)Nc3ccccc3C(=O)O)c2)cc1OC
Cc1cccc(C(=O)Nc2ccc(-c3nc4ccccc4s3)cc2Cl)c1
O=C(Nc1ccccc1C(=O)O)c1cccc(NC(=O)c2ccccc2Br)c1
O=C(Nc1ccccc1C(=O)O)c1cccc(NC(=O)c2ccccc2Cl)c1
COc1ccc(C(=O)Nc2ccccc2C(=O)N/N=C/c2ccc(O)c(OC)c2)cc1
O=C(Cc1ccccc1)Nc1ccc(C(=O)Nc2ccccc2C(=O)O)cc1
CCc1noc(C)c1C(=O)Nc1nc2ccc(OC)cc2s1
Cc1cccc(NS(=O)(=O)c2cccc(C(=O)Nc3cccc(C(=O)O)c3)c2)c1
O=C(O)c1cccc(NC(=O)c2ccccc2NC(=O)c2ccco2)c1
CC(=O)Oc1ccc(C(=O)Nc2ccccc2C(=O)Nc2ccc(C(=O)O)cc2)cc1
COc1ccc2nc(NC(=O)c3nc(S(=O)(=O)Cc4ccc(C)cc4)ncc3Cl)sc2c1
O=C(Nc1ccc(Cl)cc1-c1nc2ccccc2s1)c1ccco1
CN(C)S(=O)(=O)c1ccc(C(=O)Nc2cccc(C(=O)O)c2)cc1
CCOc1ccc2nc(NC(=O)c3cc([N+](=O)[O-])ccc3N3CCOCC3)sc2c1
CC(C)c1ccc(C(=O)Nc2ccc(-c3nc4ccccc4s3)c(Cl)c2)cc1
O=C(O)c1ccccc1NC(=O)c1ccccc1Nc1ccccc1
O=C(Nc1ccccc1C(=O)O)c1cccc(S(=O)(=O)N2CCCC2)c1
COc1ccc2nc(NC(=O)CCc3nc(-c4ccccc4F)no3)sc2c1
CCCOc1cccc(C(=O)Nc2ccc(-c3nc4ccccc4s3)c(Cl)c2)c1
